Test results reported in ChEMBL document CHEMBL2218924, “A broad activity screen in support of a chemogenomic map for kinase signalling research and drug discovery” (Biochem J, 2013).

Experiments:
[1] = target: T1, Serine/threonine-protein kinase TBK1 (Homo sapiens) (UniProt Q9UHD2); settings: at 10 µM
T1 sequence (whole entry): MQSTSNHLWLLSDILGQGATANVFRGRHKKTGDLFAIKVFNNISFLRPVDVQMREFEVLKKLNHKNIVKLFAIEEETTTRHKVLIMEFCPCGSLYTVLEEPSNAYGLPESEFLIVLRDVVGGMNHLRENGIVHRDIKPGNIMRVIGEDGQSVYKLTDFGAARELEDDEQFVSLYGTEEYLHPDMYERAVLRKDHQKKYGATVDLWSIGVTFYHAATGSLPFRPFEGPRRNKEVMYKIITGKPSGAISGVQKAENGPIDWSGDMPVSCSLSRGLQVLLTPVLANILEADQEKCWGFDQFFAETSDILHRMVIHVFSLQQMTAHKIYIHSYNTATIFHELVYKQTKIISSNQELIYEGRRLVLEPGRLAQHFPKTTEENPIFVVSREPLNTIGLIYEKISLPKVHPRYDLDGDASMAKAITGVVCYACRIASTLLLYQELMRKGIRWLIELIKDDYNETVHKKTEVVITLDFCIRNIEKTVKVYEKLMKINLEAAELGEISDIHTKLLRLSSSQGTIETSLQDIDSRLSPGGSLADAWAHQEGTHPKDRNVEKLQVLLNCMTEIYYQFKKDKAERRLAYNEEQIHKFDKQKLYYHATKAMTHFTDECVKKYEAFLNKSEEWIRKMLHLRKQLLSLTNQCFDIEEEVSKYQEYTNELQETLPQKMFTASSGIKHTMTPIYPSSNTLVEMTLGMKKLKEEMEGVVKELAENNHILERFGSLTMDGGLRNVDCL

[2] = target: T2, TGF-beta receptor type-1 (Homo sapiens) (UniProt P36897); settings: at 1 µM
T2 sequence (whole entry): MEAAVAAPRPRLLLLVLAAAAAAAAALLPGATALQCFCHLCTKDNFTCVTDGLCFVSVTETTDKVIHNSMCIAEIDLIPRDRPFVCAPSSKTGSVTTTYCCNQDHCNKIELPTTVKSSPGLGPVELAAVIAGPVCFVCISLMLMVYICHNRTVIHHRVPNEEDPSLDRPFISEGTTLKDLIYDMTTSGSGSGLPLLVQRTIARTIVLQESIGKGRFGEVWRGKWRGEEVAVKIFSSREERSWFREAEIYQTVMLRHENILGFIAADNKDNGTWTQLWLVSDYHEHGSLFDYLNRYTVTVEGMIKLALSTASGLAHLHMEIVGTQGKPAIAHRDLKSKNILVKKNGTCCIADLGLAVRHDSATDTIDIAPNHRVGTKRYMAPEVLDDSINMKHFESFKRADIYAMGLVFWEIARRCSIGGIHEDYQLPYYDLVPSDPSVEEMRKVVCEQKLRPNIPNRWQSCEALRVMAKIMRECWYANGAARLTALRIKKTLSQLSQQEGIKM

[3] = target: T2, TGF-beta receptor type-1 (Homo sapiens); settings: at 10 µM
[4] = target: Insulin-like growth factor 1 receptor (Homo sapiens) (UniProt P08069); settings: at 1 µM
Insulin-like growth factor 1 receptor (Homo sapiens), sequence (P08069 31-736 limits assumed): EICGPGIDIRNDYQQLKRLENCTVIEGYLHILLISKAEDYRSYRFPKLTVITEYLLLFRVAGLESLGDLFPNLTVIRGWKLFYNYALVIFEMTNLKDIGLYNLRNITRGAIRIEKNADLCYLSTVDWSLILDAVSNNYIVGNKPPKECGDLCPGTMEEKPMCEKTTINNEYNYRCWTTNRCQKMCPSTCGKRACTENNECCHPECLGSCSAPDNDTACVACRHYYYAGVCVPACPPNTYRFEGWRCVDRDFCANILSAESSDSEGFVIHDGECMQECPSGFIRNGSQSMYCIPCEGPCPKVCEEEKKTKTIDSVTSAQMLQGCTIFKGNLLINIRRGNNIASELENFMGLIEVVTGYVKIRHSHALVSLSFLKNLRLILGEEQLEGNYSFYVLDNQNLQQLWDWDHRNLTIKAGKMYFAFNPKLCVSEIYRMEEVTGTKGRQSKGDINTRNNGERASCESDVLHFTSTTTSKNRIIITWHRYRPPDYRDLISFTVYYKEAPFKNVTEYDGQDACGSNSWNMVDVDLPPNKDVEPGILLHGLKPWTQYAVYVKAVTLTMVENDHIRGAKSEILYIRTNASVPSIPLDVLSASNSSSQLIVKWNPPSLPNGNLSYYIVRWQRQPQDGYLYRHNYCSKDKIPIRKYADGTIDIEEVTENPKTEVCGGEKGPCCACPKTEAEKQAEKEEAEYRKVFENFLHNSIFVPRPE
Insulin-like growth factor 1 receptor (Homo sapiens), sequence (P08069 741-1367 limits assumed): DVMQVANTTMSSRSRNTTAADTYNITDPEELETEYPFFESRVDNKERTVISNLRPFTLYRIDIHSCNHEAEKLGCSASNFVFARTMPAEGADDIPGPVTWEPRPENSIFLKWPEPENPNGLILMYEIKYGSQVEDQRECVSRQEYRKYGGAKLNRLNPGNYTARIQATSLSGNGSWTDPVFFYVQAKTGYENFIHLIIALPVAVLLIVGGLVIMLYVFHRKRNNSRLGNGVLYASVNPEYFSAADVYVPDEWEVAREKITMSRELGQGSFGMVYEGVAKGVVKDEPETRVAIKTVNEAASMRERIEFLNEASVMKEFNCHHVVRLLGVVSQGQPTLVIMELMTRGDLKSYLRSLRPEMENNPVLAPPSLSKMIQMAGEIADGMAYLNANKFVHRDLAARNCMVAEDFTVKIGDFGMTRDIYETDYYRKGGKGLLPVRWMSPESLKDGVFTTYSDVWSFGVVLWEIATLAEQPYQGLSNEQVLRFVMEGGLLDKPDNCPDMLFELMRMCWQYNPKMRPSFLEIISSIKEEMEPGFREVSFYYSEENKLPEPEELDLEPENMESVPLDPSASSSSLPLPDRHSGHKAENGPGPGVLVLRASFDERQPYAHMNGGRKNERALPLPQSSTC

[5] = target: Insulin-like growth factor 1 receptor (Homo sapiens) (UniProt P08069); settings: at 10 µM
[6] = target: T3, Inhibitor of nuclear factor kappa-B kinase subunit alpha (Homo sapiens) (UniProt O15111); settings: at 1 µM
T3 sequence (whole entry): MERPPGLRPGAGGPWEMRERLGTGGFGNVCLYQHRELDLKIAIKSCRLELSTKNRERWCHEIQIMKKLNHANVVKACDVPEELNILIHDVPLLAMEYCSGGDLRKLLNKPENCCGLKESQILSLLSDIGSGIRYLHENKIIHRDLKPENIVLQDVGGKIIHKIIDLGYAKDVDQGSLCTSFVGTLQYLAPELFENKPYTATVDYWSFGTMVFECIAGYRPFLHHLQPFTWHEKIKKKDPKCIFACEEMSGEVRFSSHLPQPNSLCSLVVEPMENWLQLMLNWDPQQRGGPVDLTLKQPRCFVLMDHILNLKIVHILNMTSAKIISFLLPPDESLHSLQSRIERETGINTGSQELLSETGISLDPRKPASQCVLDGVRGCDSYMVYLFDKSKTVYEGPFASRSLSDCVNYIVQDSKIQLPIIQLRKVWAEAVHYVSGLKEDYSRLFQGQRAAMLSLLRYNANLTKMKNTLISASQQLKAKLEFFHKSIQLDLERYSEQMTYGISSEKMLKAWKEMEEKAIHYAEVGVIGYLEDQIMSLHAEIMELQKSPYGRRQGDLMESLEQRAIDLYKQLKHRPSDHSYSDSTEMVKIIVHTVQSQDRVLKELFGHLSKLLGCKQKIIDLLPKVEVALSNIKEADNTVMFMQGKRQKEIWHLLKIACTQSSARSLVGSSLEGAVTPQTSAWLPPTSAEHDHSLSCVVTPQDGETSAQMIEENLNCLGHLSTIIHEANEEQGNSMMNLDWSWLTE

[7] = target: T3, Inhibitor of nuclear factor kappa-B kinase subunit alpha (Homo sapiens); settings: at 10 µM
[8] = target: T4, Inhibitor of nuclear factor kappa-B kinase subunit beta (Homo sapiens) (UniProt O14920); settings: at 1 µM
T4 sequence (whole entry): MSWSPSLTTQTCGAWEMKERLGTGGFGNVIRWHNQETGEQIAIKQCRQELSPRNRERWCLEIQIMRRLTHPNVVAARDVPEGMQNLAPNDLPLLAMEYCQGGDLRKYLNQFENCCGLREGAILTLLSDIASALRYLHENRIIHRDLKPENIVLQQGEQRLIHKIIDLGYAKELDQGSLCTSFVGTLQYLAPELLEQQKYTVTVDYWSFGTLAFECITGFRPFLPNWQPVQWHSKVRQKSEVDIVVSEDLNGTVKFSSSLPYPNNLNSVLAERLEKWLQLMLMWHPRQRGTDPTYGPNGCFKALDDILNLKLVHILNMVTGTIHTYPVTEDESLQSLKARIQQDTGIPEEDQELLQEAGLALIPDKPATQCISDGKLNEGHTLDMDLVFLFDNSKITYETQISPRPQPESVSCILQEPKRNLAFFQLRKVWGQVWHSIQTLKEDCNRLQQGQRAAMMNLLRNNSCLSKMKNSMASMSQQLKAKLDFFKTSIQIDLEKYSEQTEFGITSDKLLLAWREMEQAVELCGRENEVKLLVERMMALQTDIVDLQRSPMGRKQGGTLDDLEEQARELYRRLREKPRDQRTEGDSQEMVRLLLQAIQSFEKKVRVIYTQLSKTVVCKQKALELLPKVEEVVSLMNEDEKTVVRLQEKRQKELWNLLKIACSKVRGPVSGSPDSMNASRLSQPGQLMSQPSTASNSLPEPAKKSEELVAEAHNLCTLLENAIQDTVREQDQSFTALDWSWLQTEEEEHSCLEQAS

[9] = target: T4, Inhibitor of nuclear factor kappa-B kinase subunit beta (Homo sapiens); settings: at 10 µM
[10] = target: Insulin receptor (Homo sapiens) (UniProt P06213); settings: at 1 µM
Insulin receptor (Homo sapiens), sequence (P06213 28-758 limits assumed): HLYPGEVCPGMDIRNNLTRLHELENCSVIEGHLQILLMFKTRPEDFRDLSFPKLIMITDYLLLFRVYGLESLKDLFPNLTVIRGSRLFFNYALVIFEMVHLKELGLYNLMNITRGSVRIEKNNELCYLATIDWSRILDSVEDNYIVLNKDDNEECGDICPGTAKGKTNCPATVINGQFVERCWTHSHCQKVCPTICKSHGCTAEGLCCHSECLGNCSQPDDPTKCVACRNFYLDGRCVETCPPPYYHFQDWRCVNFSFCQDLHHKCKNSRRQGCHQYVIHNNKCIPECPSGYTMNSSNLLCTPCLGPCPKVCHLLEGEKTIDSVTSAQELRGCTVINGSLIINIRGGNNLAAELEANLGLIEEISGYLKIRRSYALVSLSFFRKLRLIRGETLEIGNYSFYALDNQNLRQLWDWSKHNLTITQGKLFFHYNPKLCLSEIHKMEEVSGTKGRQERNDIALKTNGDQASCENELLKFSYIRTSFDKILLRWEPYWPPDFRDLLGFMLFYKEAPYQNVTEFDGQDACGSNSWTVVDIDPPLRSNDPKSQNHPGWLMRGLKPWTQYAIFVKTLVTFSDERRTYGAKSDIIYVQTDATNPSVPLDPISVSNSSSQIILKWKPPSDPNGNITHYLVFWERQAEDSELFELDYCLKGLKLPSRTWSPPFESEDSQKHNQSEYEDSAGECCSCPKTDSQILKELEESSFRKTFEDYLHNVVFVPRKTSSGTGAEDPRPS
Insulin receptor (Homo sapiens), sequence (P06213 763-1382 limits assumed): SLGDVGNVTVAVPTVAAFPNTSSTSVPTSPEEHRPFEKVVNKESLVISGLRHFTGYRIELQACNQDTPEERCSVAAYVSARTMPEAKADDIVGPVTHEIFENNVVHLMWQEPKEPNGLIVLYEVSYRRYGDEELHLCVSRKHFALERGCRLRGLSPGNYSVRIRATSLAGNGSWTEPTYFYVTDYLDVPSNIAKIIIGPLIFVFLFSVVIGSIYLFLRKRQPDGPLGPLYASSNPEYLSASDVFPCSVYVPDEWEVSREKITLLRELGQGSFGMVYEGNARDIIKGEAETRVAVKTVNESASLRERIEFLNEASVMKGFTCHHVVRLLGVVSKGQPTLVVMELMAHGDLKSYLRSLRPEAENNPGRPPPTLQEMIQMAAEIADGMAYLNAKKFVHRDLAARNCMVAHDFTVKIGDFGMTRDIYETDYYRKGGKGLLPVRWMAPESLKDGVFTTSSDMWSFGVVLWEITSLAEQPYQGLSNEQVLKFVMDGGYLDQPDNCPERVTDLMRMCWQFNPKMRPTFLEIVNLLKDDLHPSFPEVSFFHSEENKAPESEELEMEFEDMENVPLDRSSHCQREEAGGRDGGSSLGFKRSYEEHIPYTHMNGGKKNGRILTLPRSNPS

Structure (SMILES): Oc1ccc(Nc2nc(-c3ccc(Cl)cc3)cs2)cc1
- residual activity [1]: 80%
- residual activity [2]: 123%
- residual activity [3]: 100%
- residual activity [4]: 103%
- residual activity [5]: 108%
- residual activity [6]: 102%
- residual activity [7]: 134%
- residual activity [8]: 115%
- residual activity [9]: 110%
- residual activity [10]: 112%
